Sampled rows, rich in hits. Any-hit rate of the full collection: about 17%.
HT1080NT lethal – qHTS for induction of synthetic lethality in tumor cells producing 2HG: qHTS for the HT-1080-NT fibrosarcoma cell line | 360,000 compounds, 1.6% hits | AID 686970, 2013 | HT-1080-NT fibrosarcoma viability, CellTiter-Glo ATP luminescence, 48 h | Potency, µM (series often up to 46.1 µM), for the others: top-dose activity, negative = less viability, hits mostly cytotoxic;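 further: NT is the 2HG producing partner of a matched IDH1 knockdown line; 0% = DMSO-treated cells and -100% = media-only wells without cells; nearly all actives have a fitted effect of over 55% in size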
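HT-1080-NT fibrosarcoma cells (2HG-overproducing), 750 cells/well in RPMI with 5% FBS, dosed after 2 h and incubated 48 h at 37C. CellTiter-Glo luminescence normalized to DMSO and no-cell wells; concentration-response curves fitted and classed.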
HepG2 tox – qHTS for Inhibitors of TGF-b: Cytotox Counterscreen; HepG2 CAGA-GFP viability, ATP luminescence, 18 h; Potency, µM (highest dose often 46.1 µM), for inactives: at the highest dose activity change, negative = cytotoxicity, actives largely listed as cytotoxic; 410,000 compounds, 0.76% hits
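CellTiter-Glo luminescence gave cytotoxicity after 18 hours at 37 degrees C. The cells were HepG2 CAGA-GFP in 1% FBS DMEM, stimulated with 500 pg/mL TGF-beta after compound addition. %Activity was normalised to no-cell wells (complete cell-killing) and DMSO (no toxicity), and curves were fitted and classified.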
HT1080 IDH1KD tx – qHTS for induction of synthetic lethality in tumor cells producing 2HG: qHTS for the HT-1080-IDH1KD cell line. 360,000 compounds, 2% hits. Potency, µM (series often up to 46.1 µM), for inactives: at the top dose activity, negative = toxicity, most hits filed as cytotoxic. HT-1080 IDH1 knockdown viability, ATP luminescence, 48 h;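 further: 0% = DMSO wells and -100% = cell-free medium wells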
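Assay cells: HT-1080 with IDH1 knockdown, 750 per well, RPMI/5% FBS. Exposure: 48 h at 37 °C following 2 h pre-incubation. Read: CellTiter-Glo luminescence; fitted concentration-response, curve class assigned.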
TDP1 cell CPT – qHTS for Inhibitors of human tyrosyl-DNA phosphodiesterase 1 (TDP1): qHTS in cells in presence of CPT. chicken DT40 Tdp1-/-;hTDP1 cells + 20 nM CPT, ATP luminescence, 48 h. Potency, µM (highest dose often 46.2 µM), without a hit: top-dose activity change, negative = growth inhibition, usual class: inhibitors. 420,000 compounds, 12% hits. AID 686979, 2013; further: on the % scale 0 is the no-effect control and ±100 the full control effect; nearly all actives have a fitted effect of over 55% in size
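Chicken DT40 Tdp1-/- cells stably complemented with human TDP1 were seeded at 400 cells/well in medium containing 20 nM camptothecin, exposed to pin-transferred compounds, and grown at 37 °C for at least 48 hr. Viability was read as ATP luminescence.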
TGFb SMAD3 inh – qHTS for Inhibitors of TGF-b; Potency, µM (doses to about 46.1 µM), without a hit: at the top dose activity, negative = inhibition, actives largely listed as inhibitors; 410,000 compounds, 1.2% hits; AID 588855, 2011; HepG2 CAGA-GFP TGF-b/SMAD3 reporter, GFP fluorescence, 18 h; TGF-beta stimulated, 500 pg/mL final; further: on the % scale 0 is the no-effect control and ±100 the full control effect; nearly all actives have a fitted effect of over 65% in size
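Read-out: total well GFP (ex488/em500-530) summed from mean per-cell fluorescence. Cells: HEPG2 CAGA-GFP, 1% FBS DMEM, 18 h at 37 degrees C with 500 pg/mL final TGF-beta. Unstimulated wells served as the full-inhibition control; stimulated DMSO wells = 0%.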
TDP1 cell noCPT – qHTS for Inhibitors of human tyrosyl-DNA phosphodiesterase 1 (TDP1): qHTS in cells in absence of CPT; DT40 Tdp1-/- hTDP1 cells, no CPT, ATP luminescence, 48 h; Potency, µM (doses to about 46.2 µM), for the others: top-dose activity change, negative = growth inhibition, usual class: inhibitors; 420,000 compounds, 15% hits; AID 686978, 2013; further: on the % scale 0 is the no-effect control and ±100 the full control effect; nearly all actives have a fitted effect of over 55% in size
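Seeded 400 DT40-hTDP1 cells/well (vehicle DMSO, no 20 nM CPT); pinned compounds; ≥48 hr at 37 °C; CellTiter-Glo luminescence as viability measure.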
Starred values were filed as active, the others as inactive; ? = inconclusive; · = no result shown; [ ] = remark or other dose. The call rests on the fitted dose curve; in most records, active means well fitted curve in the direction sought with a large enough effect; inconclusive means small, poorly fitted or top-dose-only effect, or another doubt; inactive means no such curve, though single readings can be large; an effect the other way counts as inactive or inconclusive. Potency means the concentration at half of the fitted maximal effect.

SMILES | HT1080NT lethal | HepG2 tox | HT1080 IDH1KD tx | TDP1 cell CPT | TGFb SMAD3 inh | TDP1 cell noCPT
CC(O)CNCCCOc1ccc(Cl)cc1C(C)(C)C (stereo not drawn) | 18µM* | -99% | ? | 13µM* | ? | 13µM*
O=C(CSc1nccc(-c2cccs2)n1)Nc1ccccc1 | 0% | -1% | -1% | -4% | 10% | -23%
COc1ccc(CCN2CC(C(=O)OCC(=O)c3c(N)n(CC(C)C)c(=O)n(C)c3=O)CC2=O)cc1OC (stereo not drawn) | 3% | 0% | -7% | 21µM* | 13% | 13µM*
O=C(CSc1nnc(CNC(=O)c2ccccc2)o1)NCC1CCCO1 (stereo not drawn) | 0% | 1% | 3% | -3% | -7% | 0%
O=C(Cc1ccc(NC(=O)N2CCCCc3ccccc32)cc1)Nc1ccccc1Br | · | -12% | · | ? | -23% | 21µM*
Cc1ccc(O)c(-c2cc(-c3ccccc3C)[nH]n2)c1 | -3% | 11µM* | -11% | ? | ? | ?
C[C@H](CO)N1C[C@H](C)[C@@H](CN(C)Cc2ccc(C(=O)O)cc2)Oc2c(NS(=O)(=O)c3cn(C)cn3)cccc2C1=O | 2% | -4% | 0% | 6% | 1% | -17%
O=C(NCC1COc2ccccc2O1)C1CCCN(S(=O)(=O)c2cnc[nH]2)C1 (stereo not drawn) | 2% | 5% | 11% | -5% | 4% | -10%
COc1cccc2sc3cc(C#CC4(O)CCCCC4)ccc3c(=O)c12 | ? | 7.1µM* | ? | 7.3µM* | 7.1µM* | ?
CC(C)N1CCN(Cc2cc(F)ccc2-n2cccn2)CC1CCO (stereo not drawn) | -20% | 8% | 2% | 43% | -8% | -26%
COc1ccccc1C(=O)N(Cc1ccco1)Cc1ccccc1F | · | -20% | · | ? | 0% | 21µM*
CCc1ccc(CN2CCC(n3nccc3NC(=O)c3ccccc3Cl)CC2)cc1 | 0% | -26% | 14% | 23µM* | ? | ?
O=C(Cc1ccc(S(=O)(=O)N2CCOCC2)s1)NCCOc1ccccc1 | 9% | -2% | 8% | 4% | -18% | 3%
Clc1ccc(OCCN2CCCCC2)c(Cl)c1 | -4% | -10% | ? | -8% | -10% | -21%
Cc1ccc(S(=O)(=O)N2CCCCC2)cc1NCC(=O)Nc1ccc(Br)cc1F | ? | -23% | ? | 4.6µM* | ? | 3.7µM*
CCNc1ccc(Br)cc(C(=O)/C=C/c2ccccc2Cl)c1=O | ? | -61% | 13µM* | 9.2µM* | 37% | 10µM*
CCN(CC)S(=O)(=O)c1cc(-c2onc(C)c2C)ccc1OC | · | -11% | · | ? | -2% | ?
Cc1ccc(CNc2ccc(N3CCOCC3)cc2)s1 | 6% | -2% | 0% | -14% | 0% | -14%
CC1CCN(C(=O)CN2c3ccc(Br)cc3-c3ccccc3S2(=O)=O)CC1 | · | -12% | · | 13µM* | -37% | 21µM*
Cc1ccc(Nc2c(-c3c[nH]c4ccccc34)nc3ccccn23)cc1 | · | -45% | · | 13µM* | -11% | 21µM*
COC(=O)C(C(=O)OC)[C@@H]1C=C[C@H](C[N+](=O)[O-])N(C(C)=O)C1 | 0% | -10% | -1% | 7% | -1% | -17%
O=C(NCc1cccnc1)c1ccc(S(=O)(=O)N2CCCCC2)cc1 | 6% | -18% | -1% | ? | -7% | ?
C/C(=N\NC(=O)Cc1ccc(F)cc1)c1ccc(O)cc1 | 9% | -6% | -4% | -27% | 12% | ?
O=C1c2ccccc2-n2c1nc1ccccc1c2=O | -3% | -32% | -9% | 1.3µM* | ? | 1.3µM*
Cc1oc(C)c2c(=O)cc(-c3ccc4c(c3)OCO4)cc(OC(=O)c3ccccc3Cl)c12 | · | -11% | · | 23µM* | 111% | ?
SMILES | HT1080NT lethal | HepG2 tox | HT1080 IDH1KD tx | TDP1 cell CPT | TGFb SMAD3 inh | TDP1 cell noCPT
CCn1cc(C(=O)NCC(=O)OC)c2cc(OC)c(OC)cc2c1=O | 9% | -9% | 11% | -5% | -8% | -2%
CCN(c1ccccc1)S(=O)(=O)c1ccc(OC)c(NC(=O)Cc2ccccc2OC)c1 | 5%[9.24 µM] | 2% | -10% | 23µM* | 13% | 23µM*
CC(C)c1ccccc1NC(=O)CSc1n[nH]c(=O)n1C1CC1 | 5% | 1% | 0% | -16% | 2% | -4%
COc1ccc(C(=O)OCC(=O)Nc2sccc2C(N)=O)cc1[N+](=O)[O-] | 13% | -22% | ? | -10% | -18% | -17%
CN(c1ccccc1)S(=O)(=O)c1ccc(Cl)c(C(=O)NCC(c2ccco2)N2CCCC2)c1 (stereo not drawn) | 0% | -35% | -1% | 13µM* | ? | 13µM*
CCc1ccc(/C=C/C(=O)c2cc(Br)ccc(=O)c2O)cc1 | 21µM* | -76% | ? | 3.3µM* | ? | 5.2µM*
CCc1ccc(NC(=O)c2sc3nc(C)c(C(=O)Nc4ccc(C)cc4C)c(-c4ccco4)c3c2N)cc1 | · | -8% | · | 0% | -1% | -15%
Cc1nc2ccccc2n1Cc1ccc(Br)cc1 | -22% | -12% | ? | 5.8µM* | -33% | 6.5µM*
O=C(COc1ccccc1)NCC(c1ccco1)N1CCCCC1 (stereo not drawn) | 1% | -7% | 8% | 3% | 6% | ?
CN(C)c1ccc(/C=C/c2ccnc3c2ccc2c(/C=C/c4ccc(N(C)C)cc4)ccnc23)cc1 | · | 1% | · | -14% | -21% | 0%

Screening results as filed in PubChem BioAssay.
